# MCF10A rereplic = induces DNA re-replication in MCF 10a normal breast cells | MCF 10A DNA re-replication, Hoechst nuclear intensity, 48 h | Potency, µM (highest dose often 46.1 µM), for inactives: at the top dose activity, positive = re-replication, hits mostly activators | 2.9% of 350,000 active; further: potency means the concentration at half of the fitted maximal effect; % of control where 0% means no effect; nearly all actives have a fitted effect of over 50% in size
# Chronic BCR inh = inhibitors of chronic active B-cell receptor signaling | ABC-DLBCL IkBa-CBG/CBR reporter, luminescence ratio, 4 h | Potency, µM (highest dose often 46.1 µM), for the others: top-dose activity change, negative = inhibition, hits mostly inhibitors | 0.05% of 340,000 active; active means well fitted inhibition curve with a large enough effect in the signal ratio, with a control signal flat, not every such curve was filed as active; inconclusive means small, poorly fitted or top-dose-only effect, or effect the other way, or a change in a side signal; the % refers to the signal ratio;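 further: potency means the concentration at half of the fitted maximal effect; plate controls were basal doxycycline-induced cells for no effect and cells given 10 µM MG132 for full effect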
#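 Doxycycline induced both beetle luciferases in TMD8 lymphoma cells; IKK-driven degradation limits the IkappaBalpha-fused green signal, while red luminescence normalises for cell number and nonspecific effects. Compounds tested up to 46 uM, 4 hrs.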
# DT40 TDP1 no CPT = qHTS for Inhibitors of human tyrosyl-DNA phosphodiesterase 1 (TDP1): qHTS in cells in absence of CPT. DT40 Tdp1-/- hTDP1 cells, no CPT, ATP luminescence, 48 h. Potency, µM (top dose mostly 46.2 µM), for the others: at the highest dose activity change, negative = growth inhibition, usual class: inhibitors. 15% of 420,000 active. AID 686978, 2013; further: potency means the concentration at half of the fitted maximal effect; on the % scale 0 is the no-effect control and ±100 the full control effect; nearly all actives have a fitted effect of over 55% in size
#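 Seeded 400 DT40-hTDP1 cells/well (vehicle DMSO, no 20 nM CPT); pinned compounds; ≥48 hr at 37 °C; CellTiter-Glo luminescence as viability measure.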
# TDP1 cell CPT = DT40-hTDP1 cell growth loss with CPT; chicken DT40 Tdp1-/-;hTDP1 cells + 20 nM CPT, ATP luminescence, 48 h; Potency, µM (series often up to 46.2 µM), for inactives: at the top dose activity change, negative = growth inhibition, most hits filed as inhibitors; 12% of 420,000 active; further: potency means the concentration at half of the fitted maximal effect; on the % scale 0 is the no-effect control and ±100 the full control effect; nearly all actives have a fitted effect of over 55% in size
#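 Chicken DT40 Tdp1-/- cells complemented with human TDP1, 400 cells/well, exposed to compounds plus 20 nM camptothecin for at least 48 h at 37 C; viability read as ATP content by CellTiter-Glo luminescence.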
# IL-1B inflam inh = inhibitors of inflammasome signaling (IL-1 beta secretion); THP-1 LPS/ATP IL-1B secretion, AlphaLISA, 16 h; active compounds read low; activity change, % at 57.5 µM; 4.7% of 360,000 active; in the data active means activity change below about -50%; inconclusive means mostly about -30% to -49%; further: on the % scale 0 is the no-effect control and ±100 the full control effect
#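 THP-1 cells pretreated 1 hr with compounds (up to 57.5 uM final), then stimulated with LPS (250 ng/mL final) plus ATP (1.25 mM final); secreted IL-1B measured by AlphaLISA after 16 hr, decreased signal indicating inhibition.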
# SW480 rereplic = induces DNA re-replication in SW480 colon adenocarcinoma cells; AID 624297; SW480 DNA re-replication, Hoechst DNA content imaging, 48 h; Potency, µM (titrated, usually from 46.1 µM), for inactives: at the highest dose re-replication activation, usual class: activators; 1.8% of 340,000 active; further: potency means the concentration at half of the fitted maximal effect; % of control where 0% means no effect; nearly all actives have a fitted effect of over 55% in size
#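 DNA re-replication was detected as more nuclei of elevated Hoechst intensity after 48 hr exposure to compound (23 nL pinned per well of 250 cells).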
# Active calls of the source: *; i = inactive; ? = inconclusive; . = not tested or not shown; ! = not confirmed by another sample; [ ] = remark or other dose. In the library only some 19% were active in any assay of this set; here they are far more common. Unless noted, the call rests on the fitted dose curve; in most records, active means well fitted curve in the direction sought with a large enough effect; inconclusive means small, poorly fitted or top-dose-only effect, or another doubt; inactive means no such curve, though single readings can be large; an effect the other way counts as inactive or inconclusive.
SMILES,MCF10A rereplic,Chronic BCR inh,DT40 TDP1 no CPT,TDP1 cell CPT,IL-1B inflam inh,SW480 rereplic
O=C(Nc1ccc2c(c1)CCC2)c1ccccc1,13%,?,16µM*,?,-2,0%
O=S(=O)(c1ccc2c(c1)CCC2)N1CCN(c2nc(-c3ccccc3)nc3ccccc23)CC1,.,.,-13%,-8%,.,.
[O-][N+](=Cc1c(Cl)cccc1Cl)CC1(O)CCCCC1,.,.,-30%,-24%,3,.
Cc1ccc(Cl)cc1N1CCN(C(=O)C2CCN(S(=O)(=O)Cc3ccccc3)CC2)CC1,.,.,13µM*,4.1µM*,.,.
CCc1ccc(NC(=O)CC2C(=O)N(c3cccc(OC)c3)C(=O)N2Cc2ccc(F)cc2)cc1 (centres undefined),.,.,18µM*,23µM*,.,.
O=C(C1CCN(Cc2ccccc2O)CC1)N1CCN(Cc2ccc3c(c2)OCO3)CC1,7%,-1%,1%,-1%,-17,-5%
CCOC(=O)C1(Cc2cccc(Cl)c2)CCCN(C(=O)c2cnn(CC)c2)C1 (centres undefined),0%,-2%,-20%,-17%,22,6%
Cc1cc(N2CCN(C(C(=O)NC3CCCC3)c3ccc(F)cc3)CC2)c2ccccc2n1 (centres undefined),.,.,?,18µM*,-2,.
O=C(CCl)Nc1cn(-c2ccccc2)nc1-c1ccc(F)cc1,?,?,3.7µM*,4.6µM*,-107*,?
CC[C@]12c3[nH]c4ccccc4c3CCN1C(=O)C(CC(=O)NCCCN(C)C)C[C@@H]2C(=O)N1CCN(C(=O)C2CC2)CC1 (some centres undefined),-1%,2%,1%,-8%,3,?
COc1cccc(CNC(=O)c2c(OC)cc(=O)n3c2CCN(C(=O)c2ccc(C)cc2C)CC3)c1,.,.,-12%,-1%[9.04 µM],.,.
COC(=O)C1N[C@@H]([C@@H](NC(=O)COc2ccccc2)C(=O)NCc2ccc(OC)cc2)SC1(C)C (some centres undefined),1%,.,?,?,17,16%
COc1ccccc1N=Nc1nc(-c2ccccc2)c(-c2ccccc2)[nH]1,13%,18%,16µM*,18µM*,-14,1%
Cc1ccc(S(=O)(=O)N2CCN(C(=O)COC(=O)CCOc3ccccc3)CC2)c(C)c1,29%,0%,-2%,?,-3,?
Cc1ccc(/C=C/C(=O)NC2CCCCCCC2)o1,?,?,3.7µM*,2.6µM*,-104*,23µM*
CCCCNC(=O)CCC(=O)NNc1nc2ccccc2c2nc(C)nn12,-4%,0%,?,-23%,12,-8%
Cc1ccc(C(=O)N2CCC(N3CCC(C(=O)N4CCOCC4)CC3)CC2)cc1,.,.,-20%,-5%,12,.
C=CC[C@@H](CC(=O)N[C@H](CO)Cc1ccccc1)C(=O)N[C@H](C)COC(=O)[C@@H](CC=C)CC(=O)OC(C)(C)C,6%,-1%,?,?,8,-1%
CCOc1cc(C(C(=O)NCC2CCCO2)N(C(=O)Cn2nnc3ccccc32)c2ccc(C(C)=O)cc2)ccc1O (centres undefined),3%,0%,3%,4%,-2,19%
Cc1cc(NC(=O)COc2coc(CN3CCN(c4ccccc4F)CC3)cc2=O)no1,-19%,2%,-13%,-3%,20,-35%
Cn1cc(-c2nc3cnc(OCc4ccccc4)nc3n(CCC#N)c2=O)c2ccccc21,.,.,17%,10%,.,.
COc1ccc(C)cc1NC(=O)Cn1c(=O)oc2cc(S(=O)(=O)N3CCCCCC3)ccc21,.,2%,12µM*,16µM*,.,.
COc1ccc2c(c1OC)C(=O)NC(C)=C(C(=O)OC(C)(C)C)C2O (centres undefined),-11%,?,-1%,-3%,-63*,-1%
O=C(CNC(=S)N(Cc1ccccc1)Cc1ccccc1F)NCCc1ccc(Cl)cc1,?,?,?,23µM*,.,12%
COC(=O)c1nccc2c1[nH]c1ccccc12,?,?,23µM*,?,-18,-1%
SMILES,MCF10A rereplic,Chronic BCR inh,DT40 TDP1 no CPT,TDP1 cell CPT,IL-1B inflam inh,SW480 rereplic
[O-][n+]1c2ccccc2[n+]([O-])c2cc(O)ccc21,-8%,10%,13µM*,9.2µM*,0,3%
CCCNC(=O)C1(C)CCN(Cc2ccc(OC)c3ccccc23)C1 (centres undefined),.,.,21µM*,?,-20,.
COC(=O)c1ccc(S(=O)(=O)N(C2CCCCC2)C2CCCCC2)n1C,0%,11%,23µM*,?,2,0%
COc1ccccc1NC(=O)CSc1nc2sc(C)c(C)c2c(=O)n1C,11%,4%,13µM*,21µM*,48,-2%
CC(=O)Nc1ccc(CN2CCCC(C(=O)c3ccc(C(F)(F)F)cc3)C2)cc1 (centres undefined),-11%,-2%,?,1%,-22,-3%
Cc1ccc(C(=O)NC(=S)Nc2cccc3nsnc23)cc1,0%,12%,-19%,-15%,23,2%
O=C(/C=C/c1cc(Br)ccc1O)c1ccco1,?,?,2.6µM*,6.5µM*,-71*,?
CCN(CC)c1ccc(NC(=O)COC(=O)/C=C/c2nc3ccccc3s2)cc1,4%,7%,?,12%,0,-2%
CCC(C(N)=NCCc1ccc(OC)c(OC)c1)c1ccccc1 (centres undefined),-3%,6%,8.2µM*,15µM*,-3,-1%
COCCN(C(=O)Nc1ccc(OC)cc1)c1nc2ccccc2s1,1%,-2%,?,7%,-14,12%
O=c1cc(-c2ccccc2)nc(Sc2ccc([N+](=O)[O-])cc2[N+](=O)[O-])[nH]1,?,.,?,?,-63*,-139%
O=S(=O)(c1ccccc1)c1nc(-c2ccccc2)oc1N1CCCCC1,5%,-3%,16µM*,?,?,1%
O=C(Nc1ncc(Cc2ccc(F)cc2)s1)c1ccc2c(c1)CC(c1ccccc1)OC2=O (centres undefined),.,.,23µM*,?,.,.
O=C(/C=C/c1ccccc1)Nc1ccc(CN2CCOCC2)cc1,2%,2%,?,?,0,-7%
CCC(CC)C(=O)Nc1ccc(Nc2ccccc2)cc1,10%,4%,?,?,4,10%
COc1ccc(NC(=O)c2cc(C3CCCCN3S(=O)(=O)c3ccccc3)on2)c(C)c1 (centres undefined),.,.,8.2µM*,?,-2,.
CC[C@@H]1CC=C[C@H]2[C@H]1C(=O)N(Cc1ccccc1)[C@H]2c1ccc(OC)c(Cl)c1,?,-1%,13µM*,18µM*,25,-7%
O=C(NC(=S)N1CCN(c2ccc(F)cc2)CC1)c1ccccc1,.,.,21µM*,?,-9,.
Cc1cc(C)nc(Sc2ccc3nnc(C(F)(F)C(F)(F)C(F)(F)F)n3n2)n1,?,-6%,-23%,-8%,?,15µM*
CN(Cc1ccccc1)S(=O)(=O)c1cccs1,0%,?,-24%,-28%,-29,-4%

# From PubChem BioAssay
